According to ChEMBL document CHEMBL1961873, “Compounds: GSK PKIS; Assays: Nanosyn kinase panel” (2012):

Tests used:
[1] = target: Tyrosine-protein kinase Fer (Homo sapiens) (UniProt P16591); conditions: at 1 µM
[2] = target: Tyrosine-protein kinase Fes/Fps (Homo sapiens) (UniProt P07332); conditions: at 0.1 µM
[3] = target: Tyrosine-protein kinase Fes/Fps (Homo sapiens) (UniProt P07332); conditions: at 1 µM
[4] = target: Fibroblast growth factor receptor 1 (Homo sapiens) (UniProt P11362); conditions: at 0.1 µM
[5] = target: Fibroblast growth factor receptor 1 (Homo sapiens) (UniProt P11362); conditions: at 1 µM
[6] = target: Fibroblast growth factor receptor 2 (Homo sapiens) (UniProt P21802); conditions: at 0.1 µM
[7] = target: Fibroblast growth factor receptor 2 (Homo sapiens) (UniProt P21802); conditions: at 1 µM
[8] = target: Fibroblast growth factor receptor 3 (Homo sapiens) (UniProt P22607); conditions: at 0.1 µM
[9] = target: Fibroblast growth factor receptor 3 (Homo sapiens) (UniProt P22607); conditions: at 1 µM
[10] = target: Fibroblast growth factor receptor 4 (Homo sapiens) (UniProt P22455); conditions: at 0.1 µM
[11] = target: Fibroblast growth factor receptor 4 (Homo sapiens) (UniProt P22455); conditions: at 1 µM
[12] = target: Tyrosine-protein kinase Fgr (Homo sapiens) (UniProt P09769); conditions: at 0.1 µM
[13] = target: Tyrosine-protein kinase Fgr (Homo sapiens) (UniProt P09769); conditions: at 1 µM
[14] = target: Vascular endothelial growth factor receptor 1 (Homo sapiens) (UniProt P17948); conditions: at 0.1 µM
[15] = target: Vascular endothelial growth factor receptor 1 (Homo sapiens) (UniProt P17948); conditions: at 1 µM
[16] = target: Receptor-type tyrosine-protein kinase FLT3 (Homo sapiens) (UniProt P36888); conditions: at 0.1 µM
[17] = target: Receptor-type tyrosine-protein kinase FLT3 (Homo sapiens) (UniProt P36888); conditions: at 1 µM
[18] = tested on: T1, Receptor-type tyrosine-protein kinase FLT3 (Homo sapiens), P36888 [D835Y]; conditions: at 0.1 µM
T1 sequence (whole entry): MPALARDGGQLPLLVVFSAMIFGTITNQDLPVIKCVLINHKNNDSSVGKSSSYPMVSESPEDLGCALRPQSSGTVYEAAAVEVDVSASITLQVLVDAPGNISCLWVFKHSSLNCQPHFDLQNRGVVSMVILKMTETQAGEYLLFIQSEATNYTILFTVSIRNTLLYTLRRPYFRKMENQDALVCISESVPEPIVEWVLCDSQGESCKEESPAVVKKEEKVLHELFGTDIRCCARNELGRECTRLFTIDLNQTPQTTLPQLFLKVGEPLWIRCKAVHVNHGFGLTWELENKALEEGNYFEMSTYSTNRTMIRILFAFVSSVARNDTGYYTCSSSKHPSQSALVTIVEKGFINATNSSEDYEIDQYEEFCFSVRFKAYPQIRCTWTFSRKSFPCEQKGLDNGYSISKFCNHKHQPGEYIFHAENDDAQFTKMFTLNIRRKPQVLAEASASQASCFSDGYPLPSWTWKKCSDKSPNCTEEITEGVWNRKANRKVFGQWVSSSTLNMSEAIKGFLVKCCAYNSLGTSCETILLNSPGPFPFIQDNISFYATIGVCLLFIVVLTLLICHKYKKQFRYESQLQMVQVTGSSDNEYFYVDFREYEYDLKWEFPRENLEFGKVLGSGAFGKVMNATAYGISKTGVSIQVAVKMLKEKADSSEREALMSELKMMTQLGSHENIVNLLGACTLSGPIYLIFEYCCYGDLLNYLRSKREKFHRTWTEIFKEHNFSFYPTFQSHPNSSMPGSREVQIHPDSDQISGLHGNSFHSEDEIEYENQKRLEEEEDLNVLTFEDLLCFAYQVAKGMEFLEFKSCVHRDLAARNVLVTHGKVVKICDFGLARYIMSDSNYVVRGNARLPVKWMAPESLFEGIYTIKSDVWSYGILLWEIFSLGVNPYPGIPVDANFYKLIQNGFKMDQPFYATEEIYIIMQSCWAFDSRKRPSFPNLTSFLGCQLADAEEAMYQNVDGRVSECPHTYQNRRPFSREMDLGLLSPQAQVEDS

[19] = target: Non-receptor tyrosine-protein kinase TYK2 (Homo sapiens) (UniProt P29597); conditions: at 1 µM;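 also: values are mean percent inhibition of TYK2 kinase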
[20] = target: T2, Tyrosine-protein kinase receptor TYRO3 (Homo sapiens) (UniProt Q06418); conditions: at 0.1 µM;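 also: reported percentages are averaged inhibition values of TYRO3 kinase activity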
T2 sequence (whole entry): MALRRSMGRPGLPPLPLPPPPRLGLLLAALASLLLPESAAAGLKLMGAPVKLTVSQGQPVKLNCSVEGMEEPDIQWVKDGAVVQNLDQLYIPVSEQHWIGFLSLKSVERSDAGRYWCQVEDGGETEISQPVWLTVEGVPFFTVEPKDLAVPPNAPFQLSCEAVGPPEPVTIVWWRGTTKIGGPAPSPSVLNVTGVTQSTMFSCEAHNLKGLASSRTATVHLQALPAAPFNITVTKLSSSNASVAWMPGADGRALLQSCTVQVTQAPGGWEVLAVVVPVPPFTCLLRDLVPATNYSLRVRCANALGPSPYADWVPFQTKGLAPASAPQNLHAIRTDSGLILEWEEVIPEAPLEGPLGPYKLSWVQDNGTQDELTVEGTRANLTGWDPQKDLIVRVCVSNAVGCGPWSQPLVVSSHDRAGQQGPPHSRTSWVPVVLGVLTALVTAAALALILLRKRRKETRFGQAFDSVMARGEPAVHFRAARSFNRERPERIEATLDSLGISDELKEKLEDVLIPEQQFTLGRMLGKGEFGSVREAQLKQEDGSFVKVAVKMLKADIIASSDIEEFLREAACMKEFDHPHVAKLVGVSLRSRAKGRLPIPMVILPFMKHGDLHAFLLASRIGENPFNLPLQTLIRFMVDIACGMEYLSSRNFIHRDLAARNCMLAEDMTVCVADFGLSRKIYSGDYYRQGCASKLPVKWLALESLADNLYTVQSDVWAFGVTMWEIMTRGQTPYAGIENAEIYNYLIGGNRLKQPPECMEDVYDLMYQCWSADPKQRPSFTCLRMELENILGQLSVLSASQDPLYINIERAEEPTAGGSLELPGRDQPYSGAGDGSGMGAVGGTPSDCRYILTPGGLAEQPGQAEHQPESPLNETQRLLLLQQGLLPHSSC

Tyrosine-protein kinase Fgr (Homo sapiens), sequence (P09769 2-529 limits assumed): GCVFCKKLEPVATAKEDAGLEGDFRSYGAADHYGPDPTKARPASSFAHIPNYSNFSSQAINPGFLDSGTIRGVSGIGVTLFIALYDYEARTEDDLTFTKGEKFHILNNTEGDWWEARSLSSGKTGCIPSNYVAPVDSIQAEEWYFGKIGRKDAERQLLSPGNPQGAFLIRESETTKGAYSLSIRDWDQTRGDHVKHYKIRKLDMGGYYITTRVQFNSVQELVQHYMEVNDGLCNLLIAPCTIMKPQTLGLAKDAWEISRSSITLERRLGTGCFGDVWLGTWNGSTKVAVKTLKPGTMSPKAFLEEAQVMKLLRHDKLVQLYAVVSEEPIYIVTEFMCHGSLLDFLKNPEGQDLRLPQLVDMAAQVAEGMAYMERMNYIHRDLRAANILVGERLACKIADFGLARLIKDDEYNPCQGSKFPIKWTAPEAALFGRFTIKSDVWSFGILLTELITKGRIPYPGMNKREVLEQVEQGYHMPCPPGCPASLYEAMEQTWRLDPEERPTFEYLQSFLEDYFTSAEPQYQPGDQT
Vascular endothelial growth factor receptor 1 (Homo sapiens), sequence (P17948 whole entry): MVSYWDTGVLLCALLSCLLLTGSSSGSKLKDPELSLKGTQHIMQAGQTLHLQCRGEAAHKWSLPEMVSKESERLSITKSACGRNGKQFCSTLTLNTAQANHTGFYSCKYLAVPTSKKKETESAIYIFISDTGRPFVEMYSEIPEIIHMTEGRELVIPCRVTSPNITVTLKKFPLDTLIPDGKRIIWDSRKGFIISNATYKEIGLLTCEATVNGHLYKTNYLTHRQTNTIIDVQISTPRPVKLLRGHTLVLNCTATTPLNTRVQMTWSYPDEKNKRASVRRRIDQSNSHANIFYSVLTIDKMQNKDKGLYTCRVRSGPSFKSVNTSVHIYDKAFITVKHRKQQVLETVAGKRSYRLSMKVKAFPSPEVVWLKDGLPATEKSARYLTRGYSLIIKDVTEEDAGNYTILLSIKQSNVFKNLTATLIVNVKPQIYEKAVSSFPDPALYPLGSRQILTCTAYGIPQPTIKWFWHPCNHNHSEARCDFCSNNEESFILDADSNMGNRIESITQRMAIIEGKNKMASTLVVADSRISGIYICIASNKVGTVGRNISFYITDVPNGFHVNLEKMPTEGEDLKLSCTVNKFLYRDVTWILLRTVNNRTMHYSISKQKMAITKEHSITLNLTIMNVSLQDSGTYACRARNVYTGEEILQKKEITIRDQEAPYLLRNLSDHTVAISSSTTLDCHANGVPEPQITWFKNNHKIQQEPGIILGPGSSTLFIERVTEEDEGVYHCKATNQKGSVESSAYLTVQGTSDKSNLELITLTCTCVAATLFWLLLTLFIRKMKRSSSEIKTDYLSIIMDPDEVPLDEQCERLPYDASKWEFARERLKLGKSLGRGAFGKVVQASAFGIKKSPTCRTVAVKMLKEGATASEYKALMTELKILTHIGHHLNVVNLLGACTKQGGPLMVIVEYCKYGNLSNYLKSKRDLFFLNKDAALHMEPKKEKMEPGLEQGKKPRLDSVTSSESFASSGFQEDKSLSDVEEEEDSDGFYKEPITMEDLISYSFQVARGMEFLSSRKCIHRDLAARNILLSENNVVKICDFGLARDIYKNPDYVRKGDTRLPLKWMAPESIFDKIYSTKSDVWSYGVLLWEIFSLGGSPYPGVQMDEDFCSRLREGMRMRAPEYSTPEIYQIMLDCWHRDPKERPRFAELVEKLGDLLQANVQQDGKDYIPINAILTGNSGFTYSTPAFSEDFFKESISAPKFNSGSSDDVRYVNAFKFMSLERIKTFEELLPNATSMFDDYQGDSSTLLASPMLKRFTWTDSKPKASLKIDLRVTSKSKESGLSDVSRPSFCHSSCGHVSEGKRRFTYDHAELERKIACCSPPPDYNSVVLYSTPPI
Fibroblast growth factor receptor 2 (Homo sapiens), sequence (P21802 22-821 limits assumed): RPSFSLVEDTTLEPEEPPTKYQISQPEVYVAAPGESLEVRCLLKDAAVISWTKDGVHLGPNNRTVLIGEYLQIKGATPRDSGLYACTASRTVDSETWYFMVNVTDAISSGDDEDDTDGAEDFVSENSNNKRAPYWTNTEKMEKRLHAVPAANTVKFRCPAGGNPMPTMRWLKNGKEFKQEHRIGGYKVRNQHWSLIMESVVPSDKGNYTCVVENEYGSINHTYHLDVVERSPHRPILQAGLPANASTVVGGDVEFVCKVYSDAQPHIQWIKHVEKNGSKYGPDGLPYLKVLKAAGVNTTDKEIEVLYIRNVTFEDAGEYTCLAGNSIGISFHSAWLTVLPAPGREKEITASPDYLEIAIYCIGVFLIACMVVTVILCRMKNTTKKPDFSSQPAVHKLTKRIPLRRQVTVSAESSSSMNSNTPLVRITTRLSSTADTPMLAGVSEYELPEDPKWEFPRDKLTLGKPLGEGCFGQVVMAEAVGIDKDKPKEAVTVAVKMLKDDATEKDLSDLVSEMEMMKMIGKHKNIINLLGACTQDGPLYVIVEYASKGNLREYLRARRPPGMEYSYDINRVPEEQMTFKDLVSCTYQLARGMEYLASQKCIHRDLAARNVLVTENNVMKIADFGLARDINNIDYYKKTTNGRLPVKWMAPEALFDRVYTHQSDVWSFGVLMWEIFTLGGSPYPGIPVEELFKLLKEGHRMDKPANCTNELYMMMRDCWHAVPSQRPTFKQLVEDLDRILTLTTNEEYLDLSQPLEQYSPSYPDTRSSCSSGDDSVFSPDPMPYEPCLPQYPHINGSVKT
Fibroblast growth factor receptor 1 (Homo sapiens), sequence (P11362 22-822 limits assumed): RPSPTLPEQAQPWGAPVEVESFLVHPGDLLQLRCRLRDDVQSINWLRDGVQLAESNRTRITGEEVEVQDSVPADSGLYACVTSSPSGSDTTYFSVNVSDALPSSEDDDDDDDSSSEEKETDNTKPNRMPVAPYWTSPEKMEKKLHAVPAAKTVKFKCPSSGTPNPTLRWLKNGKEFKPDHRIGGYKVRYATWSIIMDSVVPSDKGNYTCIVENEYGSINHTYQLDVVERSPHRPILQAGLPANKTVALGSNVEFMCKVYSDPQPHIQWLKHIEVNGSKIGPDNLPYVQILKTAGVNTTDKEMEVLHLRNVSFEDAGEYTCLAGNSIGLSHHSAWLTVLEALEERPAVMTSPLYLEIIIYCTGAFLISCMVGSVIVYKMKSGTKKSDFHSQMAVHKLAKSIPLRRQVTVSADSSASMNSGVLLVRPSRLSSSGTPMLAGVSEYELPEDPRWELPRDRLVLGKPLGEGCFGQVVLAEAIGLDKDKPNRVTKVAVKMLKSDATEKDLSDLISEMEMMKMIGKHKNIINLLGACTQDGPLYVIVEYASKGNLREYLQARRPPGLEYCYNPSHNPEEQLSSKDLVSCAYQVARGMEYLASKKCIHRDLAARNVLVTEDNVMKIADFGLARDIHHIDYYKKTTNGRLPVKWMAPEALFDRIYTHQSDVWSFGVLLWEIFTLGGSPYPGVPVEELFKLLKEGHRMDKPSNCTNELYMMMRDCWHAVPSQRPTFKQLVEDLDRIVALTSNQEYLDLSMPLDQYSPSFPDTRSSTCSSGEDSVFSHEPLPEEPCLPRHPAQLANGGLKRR
Fibroblast growth factor receptor 4 (Homo sapiens), sequence (P22455 22-802 limits assumed): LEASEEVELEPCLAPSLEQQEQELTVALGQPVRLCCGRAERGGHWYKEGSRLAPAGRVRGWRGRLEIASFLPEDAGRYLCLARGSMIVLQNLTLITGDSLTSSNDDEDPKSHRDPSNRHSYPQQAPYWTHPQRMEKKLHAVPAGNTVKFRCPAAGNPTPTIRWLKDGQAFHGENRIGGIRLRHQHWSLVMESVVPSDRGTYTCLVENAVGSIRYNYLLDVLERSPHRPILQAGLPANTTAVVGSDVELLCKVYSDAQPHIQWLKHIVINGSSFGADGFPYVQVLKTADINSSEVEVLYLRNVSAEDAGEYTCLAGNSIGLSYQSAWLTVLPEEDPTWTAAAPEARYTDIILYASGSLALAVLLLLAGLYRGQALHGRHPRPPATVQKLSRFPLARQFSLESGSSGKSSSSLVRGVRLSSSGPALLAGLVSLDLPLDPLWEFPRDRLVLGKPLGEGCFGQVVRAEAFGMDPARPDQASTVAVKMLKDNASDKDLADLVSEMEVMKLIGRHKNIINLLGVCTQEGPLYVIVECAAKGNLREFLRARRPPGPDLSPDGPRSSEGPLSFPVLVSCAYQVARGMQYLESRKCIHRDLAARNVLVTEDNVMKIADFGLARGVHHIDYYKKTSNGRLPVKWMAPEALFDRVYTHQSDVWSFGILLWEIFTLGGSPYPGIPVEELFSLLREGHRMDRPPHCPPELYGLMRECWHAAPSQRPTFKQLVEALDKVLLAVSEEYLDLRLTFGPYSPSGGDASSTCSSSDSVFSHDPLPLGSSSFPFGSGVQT
Fibroblast growth factor receptor 3 (Homo sapiens), sequence (P22607 23-806 limits assumed): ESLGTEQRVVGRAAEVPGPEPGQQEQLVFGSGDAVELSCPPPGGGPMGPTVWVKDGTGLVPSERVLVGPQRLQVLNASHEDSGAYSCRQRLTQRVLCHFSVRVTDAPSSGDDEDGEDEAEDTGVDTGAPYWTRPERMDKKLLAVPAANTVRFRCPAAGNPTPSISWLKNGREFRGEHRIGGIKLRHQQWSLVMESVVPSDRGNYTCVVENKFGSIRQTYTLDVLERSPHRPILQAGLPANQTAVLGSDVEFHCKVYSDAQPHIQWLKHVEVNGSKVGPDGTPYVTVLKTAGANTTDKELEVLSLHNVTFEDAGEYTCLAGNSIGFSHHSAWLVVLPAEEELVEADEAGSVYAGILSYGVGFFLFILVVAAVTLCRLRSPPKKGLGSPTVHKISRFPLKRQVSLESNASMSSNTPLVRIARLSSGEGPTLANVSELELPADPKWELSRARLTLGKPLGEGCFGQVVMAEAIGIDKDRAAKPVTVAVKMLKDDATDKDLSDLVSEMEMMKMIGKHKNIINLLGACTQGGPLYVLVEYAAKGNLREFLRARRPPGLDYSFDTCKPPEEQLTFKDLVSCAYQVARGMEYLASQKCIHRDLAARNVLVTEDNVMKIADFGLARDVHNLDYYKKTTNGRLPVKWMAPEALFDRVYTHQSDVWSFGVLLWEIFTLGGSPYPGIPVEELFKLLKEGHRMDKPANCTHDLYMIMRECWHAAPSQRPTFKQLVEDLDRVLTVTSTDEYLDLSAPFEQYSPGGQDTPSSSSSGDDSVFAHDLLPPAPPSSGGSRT

Row | Compound | inhibition [1] | inhibition [2] | inhibition [3] | inhibition [4] | inhibition [5] | inhibition [6] | inhibition [7] | inhibition [8] | inhibition [9] | inhibition [10] | inhibition [11] | inhibition [12] | inhibition [13] | inhibition [14] | inhibition [15] | inhibition [16] | inhibition [17] | inhibition [18] | inhibition [19] | inhibition [20]
1 | Cc1nnc(-c2cccc(-c3ccc(C(=O)NCC4CC4)cc3)c2)o1 | 3.05% | 4.04% | 4.25% | 2.64% | 0.61% | 4.95% | 5.08% | 6.23% | 6.22% | -0.29% | 0.59% | 5.74% | 2.02% | 3.18% | 1.49% | 1.38% | 4.66% | -2.89% | -4.07% | 4.15%
2 | COc1ccc(Nc2ncc(-c3ccccc3)o2)cc1OC | 4.34% | 0.6% | 3.66% | -3.4% | 5.44% | 1.29% | 19.4% | 2.32% | 13.2% | 0.41% | 1.3% | 3.96% | 31.4% | 6.85% | 23.6% | 76.6% | 89.4% | 15.2% | 5.03% | 0.14%
3 | COc1cc(Nc2ncc(-c3ccccc3)o2)cc(OC)c1 | 3.14% | 3.89% | 3.89% | 2.6% | 7.89% | 3.62% | 11.7% | 1.91% | 10.2% | -1.24% | -0.29% | 5.71% | 30.2% | 4.69% | 18.8% | 71.8% | 90.5% | 5.63% | -1.72% | 2.81%
4 | Cn1c(-c2nonc2N)nc2cnccc21 | 6.7% | 2.6% | 3.53% | 4.78% | 2.36% | 2.83% | 1.91% | 5.11% | 1.94% | -0.24% | 1.93% | 2.79% | 3.33% | 1.36% | 1.68% | 4.49% | 1.55% | 1.71% | -2.34% | 1.78%
5 | CNC(=O)c1sc(-n2cnc3cc(OC)c(OC)cc32)cc1OCc1ccccc1C(F)(F)F | 5.74% | 3.32% | 3.26% | -4.6% | 7.69% | 4.22% | 7.4% | 2.02% | 7.23% | 0.59% | 1.34% | 4.08% | 10.1% | 1.22% | 0.98% | 2.13% | 3.19% | -3.62% | -3.45% | 1.67%
6 | N#Cc1ccc2c(-c3ccnc(NC4CC4)n3)c(-c3ccc(F)cc3)nn2c1 | -0.62% | 1.05% | 1.43% | -2.46% | 1.96% | 1.16% | 2.21% | 1.76% | 1.06% | 1.18% | -0.59% | 1.68% | 1.53% | 1.23% | 3.07% | 0.32% | -2.7% | -5.78% | -2.44% | -1.24%
7 | NS(=O)(=O)c1cccc(N/C=C2\C(=O)Nc3ccccc32)c1 | 6.18% | 3.03% | 3.46% | 5.1% | 8.92% | 7.77% | 26.9% | 8.3% | 21% | -4.72% | 3.92% | 5.5% | 13.8% | 7.92% | 15.2% | 5.75% | 36.4% | 1.52% | -1.95% | 3.33%
8 | Fc1ccc(Nc2nccc(-c3c(-c4ccc(C(F)(F)F)cc4)nn4ncccc34)n2)cc1F | 4.28% | 3.21% | 3.35% | 7.42% | 4.6% | 5.3% | 6.72% | 6.52% | 4.25% | -0.65% | 3.24% | -0.18% | 4.23% | 1.95% | 4.12% | 1.11% | 4.52% | 0.57% | -3.25% | 3.71%
9 | CS(=O)(=O)CCNCc1ccc(-c2ccc3ncnc(Nc4ccc(OCc5cccc(C(F)(F)F)c5)cc4)c3c2)o1 | 0.74% | 3.52% | 4.12% | 6.33% | 10.8% | 6.07% | 14.2% | 9.13% | 10.7% | 4.16% | 1.52% | 0.16% | 3.55% | 1.21% | 2.94% | 10.4% | 28.9% | 0.04% | -4.13% | 0.61%
10 | CC(C)c1ccc(-c2cc(-c3c[nH]nc3-c3ccccn3)ccn2)cc1 | 2.58% | 0.8% | 1.23% | 6.6% | 1.8% | -0.22% | 3.83% | 3.55% | 1.81% | 0.39% | 0.16% | 0.18% | 1.8% | 0.29% | 6.12% | -2.11% | 2.26% | 1.43% | -0.96% | 1.06%
